Values joined by “and” are separate entries in the source; they are usually repeats but may differ in a detail not shown here. Equal entries are not always repeated. Results filed as inconclusive are left out. Active and inactive are the calls of the source. The call rests on the fitted dose curve; in most records, active means well fitted cell-killing curve with a large enough effect; inconclusive means small, poorly fitted or top-dose-only effect, or effect the other way; inactive means no such curve, though single readings can be large or run the other way.
Assay: Viability qHTS for spleen associated tyrosine kinase inhibitor (SYKi) naive MV4-11 cells (AID 1963823); further: nearly all actives have a fitted effect of over 40% in size
Conditions: MV4-11 AML viability, CellTiter-Glo luminescence, 72 h; series mostly up to 45 µM
Outline: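 Viability of MV4-11 AML cells lacking prior SYK inhibitor exposure is scored by CellTiter-Glo luminescence following 72 hr compound incubation at 37 C, 5% CO2, seeded at 500 cells per well.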
In the case of `CCOC(=O)CCNc1cc(N2CCc3ccccc3CC2)nc(-c2ccccn2)n1`, the Potency is reported as 4.68 µM (active).
With `COc1cc2c(cc1OC)C(=O)CC2` the Potency was “inactive”.
In the case of `C[C@@H](Oc1cc(C(=O)Nc2ccc(C(=O)N3CCN(C)CC3)cc2)nnc1N)c1c(Cl)ccc(F)c1Cl`, the Potency is reported as 1.66 µM (active).
For `O=C(NCCc1c[nH]c2ccccc12)c1cccnc1`, the Potency was 0.0019 µM (active).
For `CCCOc1ccn2c(C(C)=O)cc(-c3ccccc3S(C)(=O)=O)c2c1`, the Potency was 20.9 µM (active).
For `Cc1c(C)c2c(c(C)c1OC(=O)CCC(=O)OCCO)CC[C@@](C)(CCC[C@H](C)CCC[C@H](C)CCCC(C)C)O2`, the Potency was “inactive”.
With `CC(=O)CC(c1ccc([N+](=O)[O-])cc1)c1c(O)c2ccccc2oc1=O` (centres undefined) the Potency was “inactive”.
In the case of `CC(/C=C/C(=O)NO)=C\[C@@H](C)C(=O)c1ccc(N(C)C)cc1`, the Potency is reported as 326 nM (active) and 296 nM (active).
In the case of `NC(=O)c1ncn([C@@H]2O[C@H](CO)[C@@H](O)[C@H]2O)c1O`, the Potency is reported as “inactive”.
For `CCCCOC(=O)CC(CC(=O)OCCCC)(OC(C)=O)C(=O)OCCCC`, the Potency was “inactive”.
For `Cc1[nH]c(/C=C2\C(=O)Nc3ccc(S(=O)(=O)N(C)c4cccc(Cl)c4)cc32)c(C)c1C(=O)N1CCN(C)CC1`, the Potency was 1.3 µM (active) and 1.32 µM (active).
For `Nc1c2ccccc2nc2ccccc12`, the Potency was 2.99 µM (active).
In the case of `Cc1cc(I)ccc1Nc1c(C(=O)NOCC2CC2)cc(F)c(F)c1F`, the Potency is reported as 2.31 µM (active).
For `CN(C)CCOc1ccc(-c2nc(-c3ccc4c(c3)CC/C4=N\O)c(-c3ccncc3)[nH]2)cc1`, the Potency was 7.42 µM (active).

Source: PubChem BioAssay (NCATS)
Potency means the concentration at half of the fitted maximal effect.
